Measured values from PubChem BioAssay (Tox21).
Records with an inconclusive call do not appear. Active and inactive are the calls of the source. Unless noted, calls come from the whole dose curve.

Assay: qHTS assay to identify small molecule agonists of the NFkB signaling pathway (AID 1159509; active = well fitted curve in the direction sought with a large enough effect in the signal ratio in the repeat runs, not every such curve was filed as active; the % refers to the signal ratio)
Settings: NFkB-bla ME-180 cells, beta-lactamase FRET ratio, 5 h; series mostly up to 61 µM
Method in brief: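 Agonist activity was read as beta-lactamase-driven FRET change (460 and 530 nm emission, 405 nm excitation) following 1.5 hr substrate loading at room temperature. Beforehand, ME-180 NFkB-bla reporter cells were treated with compounds for 5 hr at 37 C.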

Question: Which outcome does the source give for `COC(=O)c1ccccc1C(=O)OC` here?
Answer: inactive

Question: With `Clc1ccc(Cl)cc1` as the compound, how does the outcome read?
Answer: inactive

Question: For `O=C(NC(=O)c1c(F)cccc1F)Nc1cc(Cl)c(OC(F)(F)C(F)C(F)(F)F)cc1Cl` (stereo unspecified), which outcome is on record?
Answer: inactive

Question: With `c1cc2c3c(cccc3c1)CC2` as the compound, how does the outcome read?
Answer: inactive

Question: For `C=C(C)CCl`, which outcome is on record?
Answer: inactive

Question: Which outcome does the source give for `CC(NC(C)(C)C)C(=O)c1cccc(Cl)c1` (stereo unspecified) here?
Answer: inactive

Question: For `c1ccc(OP(Oc2ccccc2)Oc2ccccc2)cc1`, which outcome is on record?
Answer: inactive

Assay: qHTS assay to identify small molecule agonists of the NFkB signaling pathway - cell viability counter screen (AID 1159515); note: nearly all actives have a fitted effect of over 55% in size
Settings: NFkB-bla ME-180 viability, CellTiter-Glo luminescence, 5 h; series mostly up to 61 µM
Method in brief: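 Tox21 library compounds were tested for cytotoxicity against NFkB-bla ME-180 cells during a 5 hr exposure at 37 C. CellTiter-Glo luminescence served as the viability read-out.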

Question: For `CC(C)C#N`, which outcome is on record?
Answer: inactive

Question: With `CC1OC(C)OC(C)O1` (stereo unspecified) as the compound, how does the outcome read?
Answer: inactive

Question: Which outcome does the source give for `Cc1cccc([N+](=O)[O-])c1` here?
Answer: inactive

Question: For `CCC[N+](=O)[O-]`, which outcome is on record?
Answer: inactive

Question: Which outcome does the source give for `COP(N)(=O)SC` (stereo unspecified) here?
Answer: inactive

Question: Which outcome does the source give for `O=c1[nH]c(=O)[nH]c(=O)[nH]1` here?
Answer: inactive

Question: For `O=NN1CCCCCCC1`, which outcome is on record?
Answer: inactive

Question: Which outcome does the source give for `CCCCCCCCCl` here?
Answer: inactive

Question: Which outcome does the source give for `C#CC(C)(C)NC(=O)c1cc(Cl)cc(Cl)c1` here?
Answer: inactive

Question: For `O=C(O)c1ccccn1`, which outcome is on record?
Answer: inactive

Question: For `OC(O)C(Cl)(Cl)Cl`, which outcome is on record?
Answer: inactive

Question: For `O=S(=O)(c1ccc(Cl)cc1)c1cc(Cl)c(Cl)cc1Cl`, which outcome is on record?
Answer: inactive

Question: Which outcome does the source give for `CNC(=O)Oc1ccccc1OC(C)C` here?
Answer: inactive

Question: With `C#CCN(C)[C@H](C)Cc1ccccc1` as the compound, how does the outcome read?
Answer: inactive

Question: For `CCNc1nc(NC(C)(C)C)nc(SC)n1`, which outcome is on record?
Answer: inactive

Question: With `OCCN(CCO)CCO` as the compound, how does the outcome read?
Answer: inactive

Question: Which outcome does the source give for `BrCCBr` here?
Answer: inactive

Question: With `O=S(=O)(c1ccc(O)cc1)c1ccc(O)cc1` as the compound, how does the outcome read?
Answer: inactive

Question: For `Nc1ccc(Oc2ccc(N)cc2)cc1`, which outcome is on record?
Answer: inactive

Question: With `CC(C)(Cl)Cl` as the compound, how does the outcome read?
Answer: inactive

Question: With `CN(C)[C@@H]1C(=O)C(C(N)=O)=C(O)[C@@]2(O)C(=O)C3=C(O)c4c(O)cccc4[C@@](C)(O)[C@H]3C[C@@H]12` as the compound, how does the outcome read?
Answer: inactive

Question: Which outcome does the source give for `Nc1ccccc1C(=O)O` here?
Answer: inactive

Question: For `C=CCO`, which outcome is on record?
Answer: inactive

Question: For `c1ccc2c(c1)oc1ccccc12`, which outcome is on record?
Answer: inactive

Question: Which outcome does the source give for `CC(C)=C[C@@H]1[C@@H](C(=O)OCc2coc(Cc3ccccc3)c2)C1(C)C` here?
Answer: inactive

Question: For `[O-][Cl+2]([O-])O`, which outcome is on record?
Answer: inactive

Question: Which outcome does the source give for `CCCCOC(=O)c1ccccc1C(=O)OCCCC` here?
Answer: inactive

Question: For `COC(=O)c1ccccc1C(=O)OC`, which outcome is on record?
Answer: inactive

Question: With `Clc1ccc(Cl)cc1` as the compound, how does the outcome read?
Answer: inactive

Question: With `O=C(NC(=O)c1c(F)cccc1F)Nc1cc(Cl)c(OC(F)(F)C(F)C(F)(F)F)cc1Cl` (stereo unspecified) as the compound, how does the outcome read?
Answer: inactive

Question: Which outcome does the source give for `c1cc2c3c(cccc3c1)CC2` here?
Answer: inactive

Question: Which outcome does the source give for `C=C(C)CCl` here?
Answer: inactive

Question: Which outcome does the source give for `CC(NC(C)(C)C)C(=O)c1cccc(Cl)c1` (stereo unspecified) here?
Answer: inactive

Question: With `c1ccc(OP(Oc2ccccc2)Oc2ccccc2)cc1` as the compound, how does the outcome read?
Answer: inactive
